Experiment in all cases: NCI-60 one-dose screen, 48 h (100 = growth as untreated, 0 = no growth, -100 = all killed)
One test deals with DU-145 prostate. The following applies: 10 µM unless noted.
Another test relates to K-562 leukemia. The following applies: 10 µM unless noted.
Another test relates to MALME-3M melanoma. To be noted: 10 µM unless noted.
In a further test the test system is MDA-MB-231 breast. To be noted: 10 µM unless noted.
Another test deals with RXF 393 renal. The following applies: 10 µM unless noted.
A further test has as its system SF-268 CNS. To be noted: 10 µM unless noted.
A further test deals with SF-295 CNS. The following applies: 10 µM unless noted.
Another test deals with SF-539 CNS. To be noted: 10 µM unless noted.
A further test relates to UACC-257 melanoma. To be noted: 10 µM.
A further test relates to M14 melanoma. To be noted: 10 µM unless noted.

Compounds without any hit were thinned out: in the full panel of roughly 83,000, 20% have a hit.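 Values shown are percent growth following 48 h exposure of cells in 96-well plates to a single concentration of compound; below 10 was considered active.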 Values without a mark were called inactive. Calls of active or inactive are those of the source.

Regarding `CCn1c2ccc(/C=N/NS(=O)(=O)CCN(C)C)cc2c2cc(/C=N/NS(=O)(=O)CCN(C)C)ccc21`, the growth was 105% with DU-145 prostate; 94.1% in the test on K-562 leukemia; 85.3% in the test on MALME-3M melanoma; 89.7% with MDA-MB-231 breast; 96.6% in the test with RXF 393 renal; 90.2% in the test with SF-268 CNS. The growth in the test on SF-295 CNS is 103%; in the test on SF-539 CNS, 90.5%; with UACC-257 melanoma, 103%; in the test with M14 melanoma, 104%.

As to `CCOC(=O)c1c(NC(=O)c2cccc(C(F)(F)F)c2)sc2c(CN3CCN(C)CC3)c(O)ccc12`, the growth was -85.6% (active) in the test with DU-145 prostate; 1.42% (active) in the test with K-562 leukemia; -86.6% (active) in the test with MALME-3M melanoma; -75.5% (active) with MDA-MB-231 breast; 35.1% in the test on RXF 393 renal; 26.2% with SF-268 CNS. The growth in the test with SF-295 CNS is -81% (active); in the test with SF-539 CNS it was -94.7% (active); in the test with UACC-257 melanoma it was 28.1%; with M14 melanoma, -54.6% (active).

For `Nc1ccc(-c2nnc(SCc3ccc(O)c4ncccc34)n2-c2ccccc2)cc1`, the growth in the test on DU-145 prostate was 24.1%; in the test on K-562 leukemia, 15.9%; with MALME-3M melanoma it was 5.24% (active); in the test with MDA-MB-231 breast it was 17%; with RXF 393 renal, 13.5%; in the test with SF-268 CNS, 23.3%. Also, the growth with SF-295 CNS is 0.907% (active); in the test with SF-539 CNS, 10.5%; in the test on UACC-257 melanoma it was 3.16% (active); with M14 melanoma, 14.9%.

Regarding `O=c1[nH]c2cc(Cl)ccc2n1C1CCN(c2ccc3nnc(Cl)n3n2)CC1`, the growth in the test on DU-145 prostate was 99.8%; in the test on K-562 leukemia, 81.4%; in the test with MALME-3M melanoma, 104%; in the test on MDA-MB-231 breast, 95.6%; with RXF 393 renal it was 83.7%; in the test with SF-268 CNS, 92.5%. Moreover, the growth in the test on SF-295 CNS is 87.5%; with SF-539 CNS, 91%; in the test with UACC-257 melanoma, 95.9%; in the test with M14 melanoma it was 98.1%.

With `Nc1n[nH]c2cccc(C#Cc3cccc(NC(=O)c4cccc(OC(F)(F)F)c4)c3)c12`, the growth with DU-145 prostate is 71.4%; in the test on K-562 leukemia, 7.22% (active); in the test on MALME-3M melanoma, 2.17% (active); in the test on MDA-MB-231 breast, 17.7%; in the test with RXF 393 renal, 24.2%; in the test with SF-268 CNS it was 50.9%. The growth was 73.8% in the test with SF-295 CNS, 6.63% (active) in the test with SF-539 CNS, 63.1% in the test on UACC-257 melanoma and 31% with M14 melanoma.

As to `COc1cc(/C=N/n2cnc3oc(-c4ccccc4)cc3c2=N)cc(CN2CCCCC2)c1O`, the growth was -82.8% (active) with DU-145 prostate; 3.54% (active) with K-562 leukemia; -81% (active) in the test on MALME-3M melanoma; -73.4% (active) in the test with MDA-MB-231 breast; -66.7% (active) in the test with RXF 393 renal; -66.9% (active) in the test on SF-268 CNS. Moreover, the growth in the test on SF-295 CNS is -96% (active); in the test on SF-539 CNS, -87.9% (active); in the test with UACC-257 melanoma, -27% (active); with M14 melanoma, -83.5% (active).

Consider `Oc1ccc(CSc2nnc(-c3ccccc3)n2-c2ccccc2)c2cccnc12`, for which the growth with DU-145 prostate is 21.3%; in the test with K-562 leukemia, 11.2%; with MALME-3M melanoma it was 12.2%; in the test on MDA-MB-231 breast, 31%; with RXF 393 renal, -4.02% (active); in the test with SF-268 CNS, 17.2%. The growth in the test with SF-295 CNS was 0.953% (active); in the test on SF-539 CNS, 0.484% (active); in the test on UACC-257 melanoma it was 3.18% (active); in the test with M14 melanoma, -10.6% (active).

`COc1ccc(Cn2cc3c(c2-c2ccccc2)CCCc2cnoc2-3)cc1[N+](=O)[O-]`: the growth was 84.2% in the test with DU-145 prostate; 17.8% in the test with K-562 leukemia; 60.5% in the test with MALME-3M melanoma; 75.2% with MDA-MB-231 breast; 49.6% in the test on RXF 393 renal; 78.5% in the test with SF-268 CNS. Besides, the growth is 69.5% in the test on SF-295 CNS, 70.5% in the test on SF-539 CNS, 75.3% with UACC-257 melanoma and 51% in the test with M14 melanoma.

Regarding `CC(C)C(=O)Nc1ccc(-c2nc(-c3cccc(O)c3)c(-c3ccnc(Br)c3)[nH]2)cc1`, the growth is 69.3% with DU-145 prostate; 7.32% (active) in the test on K-562 leukemia; 40.8% in the test on MALME-3M melanoma; 58.5% with MDA-MB-231 breast; -31.5% (active) in the test with RXF 393 renal; 54.8% with SF-268 CNS. Besides, the growth in the test with SF-295 CNS is -40.5% (active); with SF-539 CNS, 34.5%; in the test on UACC-257 melanoma, 52.7%; with M14 melanoma, 49.4%.

As to `O=C(O)CNS(=O)(=O)c1ccc(Oc2ccc(S(=O)(=O)NCC(=O)O)cc2)cc1`, the growth is 105% with DU-145 prostate; 94.3% in the test on K-562 leukemia; 99.1% with MALME-3M melanoma; 102% with MDA-MB-231 breast; 112% in the test on RXF 393 renal; 96.6% in the test on SF-268 CNS. Also, the growth was 113% in the test on SF-295 CNS, 92.7% in the test with SF-539 CNS, 102% in the test on UACC-257 melanoma and 100% in the test on M14 melanoma.

`Cc1nn(-c2ccc(Cl)cc2)c(C)c1N=Nc1ccc2oc(=O)ccc2c1`: the growth was 74.5% in the test on DU-145 prostate; 73.5% in the test with K-562 leukemia; 89.5% in the test with MALME-3M melanoma; 77.5% in the test on MDA-MB-231 breast; 79.4% with RXF 393 renal; 85.1% in the test on SF-268 CNS. Further, the growth was 90% with SF-295 CNS, 62.1% in the test on SF-539 CNS, 94.6% in the test on UACC-257 melanoma and 104% with M14 melanoma.

For `IP(CCCSc1n(Cc2ccc3ccccc3c2)c(-c2ccccc2)c(-c2ccccc2)[n+]1Cc1ccc2ccccc2c1)(c1ccccc1)(c1ccccc1)c1ccccc1`, the growth in the test with DU-145 prostate was 34.7%; with K-562 leukemia it was 25.3%; with MALME-3M melanoma it was 14.6%; in the test on MDA-MB-231 breast, 32.5%; in the test with RXF 393 renal it was 99.7%; with SF-268 CNS it was 23.8%. Further, the growth in the test with SF-295 CNS is 31.8%; with SF-539 CNS, 35.3%; with UACC-257 melanoma, 4.7% (active); in the test with M14 melanoma, 51.5%.

For the molecule `CN1CCN(c2nc(-c3csc(-c4ccncc4)n3)cc3ccccc23)CC1`, the growth with DU-145 prostate is 65.3%; with K-562 leukemia it was 11%; in the test on MALME-3M melanoma, 30.7%; in the test on MDA-MB-231 breast, 63%; with RXF 393 renal, -26.5% (active); with SF-268 CNS, 72.8%. For the same molecule, the growth in the test on SF-295 CNS was 45.8%; in the test on SF-539 CNS it was 52.6%; in the test on UACC-257 melanoma, -1.71% (active); in the test with M14 melanoma it was -18.5% (active).

The record behind these values is PubChem BioAssay (NCI).
